Screening data (PubChem BioAssay)
WT yeast gro inh: growth inhibition of WT yeast, mitochondrial fusion screen | inhibition, % at 10 µM | mitochondrial fusion phenotypic screen, WT strain | 2.1% of 190,000 active | AID 1362; in the data active means inhibition above about 58%; tested in S. cerevisiae
ROMK primary: human ROMK K+ channel modulation, primary screen; B-score at 10 µM; 2% of 130,000 active; Tet-inducible ROMK, thallium flux fluorescence; actives lie on both sides; P48048;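 active means signal ratio slope over the read window, or its plate-corrected B-score, at least 3 SD from the plate mean, either direction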;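 further: B-score of the F/F0 ratio slope over 7 to 12 s after thallium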
Target sequence (P48048 whole entry, looked up): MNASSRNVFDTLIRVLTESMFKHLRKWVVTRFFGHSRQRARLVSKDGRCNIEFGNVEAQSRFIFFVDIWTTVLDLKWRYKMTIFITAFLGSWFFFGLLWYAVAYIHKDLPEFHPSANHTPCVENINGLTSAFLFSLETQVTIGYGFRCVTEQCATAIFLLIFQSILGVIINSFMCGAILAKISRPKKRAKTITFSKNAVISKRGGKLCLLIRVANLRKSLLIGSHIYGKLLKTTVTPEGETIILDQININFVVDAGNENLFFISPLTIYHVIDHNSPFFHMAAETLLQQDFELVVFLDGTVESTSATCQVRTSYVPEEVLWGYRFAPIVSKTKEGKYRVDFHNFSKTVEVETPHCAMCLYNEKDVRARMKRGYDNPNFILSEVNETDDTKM
L major viab: Leishmania major promastigote growth inhibition. 9% of 200,000 active. inhibition, % at 10 µM. Leishmania major promastigotes, resazurin fluorescence viability; in the data active means inhibition above about 50%;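 further: promastigotes grown with compound for 44 hours at 28 °C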
Calpain2 inh: calpain II (pig) inhibition; AID 1236; 0.37% of 220,000 active; inhibition, % at 16 µM; purified calpain II, fluorogenic peptide substrate, 30 min;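 active means inhibition above about 50%, limit read from the data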
Cl transport mod: modulators of human KCC2 chloride dependent transport; Q9H2X9; B-score of Tl+ flux slope (higher = more flux/activation; lower = inhibition) at 10 µM; 2.2% of 190,000 active; KCC2 cells, thallium flux FluoZin-2 fluorescence; AID 1456;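 active means thallium flux slope and its plate-corrected score both differing from the plate sample mean at a set confidence after two filtering rounds, in either direction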;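 further: slope of fluorescence scaled to starting intensity during 10 to 20 s after thallium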
KCC2 sec1: KCC2 (human) modulation, secondary assay; HEK293-KCC2, thallium flux, FluoZin2 fluorescence; hits give high values; 15% of 3,700 active; shares compounds with Cl transport mod; normalised thallium flux (F/F0 slope) at 10 µM;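 active means thallium flux slope above the same plate's solvent-only control mean plus 3 SD; inconclusive means the two replicate wells disagree; inactive means no significant difference from solvent-only control wells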
KCC2 bumet counter: thallium flux despite bumetanide block in KCC2 cells, secondary assay 3 | shares compounds with Cl transport mod | 49% of 3,700 active | HEK293-KCC2 + bumetanide/ouabain, thallium flux FluoZin2; hits give high values | normalized thallium flux at 10 µM;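 active means thallium entry rate above the same plate's blocked-transporter control wells by more than 3 SD; inconclusive means the two repeat wells disagree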;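 further: raw slope of fluorescence over initial fluorescence between 10 and 20 s after thallium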
KCC2 sec2: KCC2 (human) modulation, second secondary assay. HEK293-KCC2, thallium flux FluoZin2 fluorescence; actives lie on both sides; F/F0 rise rate, 10–20 s post-thallium. shares compounds with Cl transport mod. 23% of 3,700 active. AID 1715. normalized thallium flux at 10 µM;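 active means thallium flux slope more than 3 SD above or below the plate's solvent-only control mean, mostly below; inconclusive means the two repeat wells disagreed; inactive means no significant shift from solvent-only controls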;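 further: raw slope with 0.1% DMSO as baseline and bumetanide as block control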
HEK293 Tl flux: counter-screen for KCC2 modulators: effect in parental HEK293 cells. thallium flux rate (normalised fluorescence) at 10 µM. thallium flux FluoZin2, ouabain; baseline-ratio fluorescence slope, 10–20 s after thallium. 46% of 3,700 active. shares compounds with Cl transport mod;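 active means thallium flux rate significantly above the same plate's solvent-only control wells, beyond their mean plus 3 SD; inconclusive means the two replicate wells gave conflicting results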
KCC2 ouabain: modulates human KCC2 on retest with ouabain. HEK293-KCC2, thallium flux FluoZin2 fluorescence; bidirectional: low = inhibitor, high = activator. 48% of 3,700 active. raw Tl+ flux slope (below DMSO = inhibition, above = activation) at 10 µM. shares compounds with Cl transport mod;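 active means thallium flux slope beyond 3 SD from same-plate DMSO control mean in most replicates, usually higher, sometimes lower; inconclusive means repeat tests gave conflicting results; inactive means no significant difference from controls in most replicates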;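 further: slope of initial-normalized fluorescence between seconds 10 and 20 after thallium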
HEK counter2: counter-screen for KCC2 modulators: effect in parental HEK293 cells | shares compounds with Cl transport mod | thallium flux slope at 10 µM | AID 1718 | thallium flux FluoZin-2 fluorescence slope | 33% of 3,700 active;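 active means thallium flux slope above the same plate's solvent-control mean plus 3 SD in both duplicate wells; inconclusive means duplicate wells that disagreed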;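 further: run without ouabain in cells lacking the KCC2 cotransporter; slope of fluorescence scaled to its starting value between 10 and 20 s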
Starred values were filed as active, the others as inactive; i = inactive; ? = inconclusive; . = no result given; ! = not confirmed by another sample. An excerpt weighted towards active compounds, which were near 12% of everything screened.

SMILES | WT yeast gro inh | ROMK primary | L major viab | Calpain2 inh | Cl transport mod | KCC2 sec1 | KCC2 bumet counter | KCC2 sec2 | HEK293 Tl flux | KCC2 ouabain | HEK counter2
O=c1[nH]c(CSc2nc3ccccc3s2)nc2ccccc12 | . | . | . | -7.5 | 1.33 | . | . | . | . | . | .
CCN1C(=O)C(CC(=O)Nc2ccc(OC)cc2)N(CCN2CCOCC2)C1=S (centres undefined) | . | . | . | -3.9 | -0.192 | . | . | . | . | . | .
CC(=O)Nc1ccc(NC(=O)CSc2nccn2Cc2ccccc2)cc1 | 10.8 | . | -5.7 | 17.4 | -1.94 | . | . | . | . | . | .
Cc1ccc(-c2csc3nc(SCC(N)=O)n(Cc4ccccc4)c(=O)c23)cc1 | 35.3 | 0.00393 | 51.5* | 8.0 | 6.7* | 0.0106 | 0.0214* | 0.0334 | 0.028* | 0.0258* | 0.0118
CCCn1c(SCC(=O)N2c3ccccc3CC2C)nnc1-c1ccco1 (centres undefined) | 9.9 | 0.871 | -0.5 | 36.4 | -4.81* | 0.00827 | 0.00435 | 0.0349 | ? | 0.0178* | 0.00939
CN1C(=O)/C(=C/c2ccccc2Cl)Sc2ccc(C(=O)NCc3cccnc3)cc21 | 35.6 | -0.18 | 19.4 | 46.5 | -1.61 | . | . | . | . | . | .
C=C(C)CNC(=S)N/N=C(\C)c1cccc(NC(C)=O)c1 | 15.8 | . | 1.7 | 17.3 | 0.221 | . | . | . | . | . | .
O=C(Nc1nc(-c2ccccn2)cs1)c1cc(Cl)ccc1[N+](=O)[O-] | 69.7* | 1.42 | 100.0* | -32.0 | 6.84* | 0.0139* | 0.0371* | 0.0391 | 0.0182* | 0.0381* | 0.0153*
CCN(CC)c1ccc2cc(C(=O)Nc3ccccn3)c(=O)oc2c1 | -2.0 | . | 42.0 | -35.8 | i | 0.00312* | ? | 0.0156* | 0.00366* | 0.00541* | 0.00648*
O=C(NC(=S)N(CCO)Cc1ccccc1)c1cc(Br)ccc1Cl | 21.0 | 0.395 | -3.2 | -22.4 | 10.3* | 0.0152* | 0.0393* | 0.0333 | ? | 0.0328* | 0.0123
CC(C)Oc1cccc(C(=O)Nc2ccccc2N2CCOCC2)c1 | 13.0 | . | 4.8 | -21.8 | -8.53* | 0.00806 | 0.00511 | 0.0312 | 0.00692 | 0.0332 | 0.0106
C(=C\c1ccccc1)/CSc1nnc(-c2ccccc2)n1Cc1ccco1 | 5.1 | . | 85.1* | 1.0 | -2.92 | 0.0163 | ? | 0.0227* | 0.00418* | 0.0125* | 0.00745*
c1ccc(-n2c(-c3ccncc3)nnc2-c2ccco2)cc1 | 4.6 | . | -6.2 | -49.8 | . | 0.0169 | 0.00477 | 0.0294 | 0.00703 | 0.0159 | 0.0109
CSc1cccc(NC(=O)Cc2ccccc2[N+](=O)[O-])c1 | 17.6 | . | 6.6 | 25.2 | 0.174 | . | . | . | . | . | .
CCCc1nn(C)c(C(=O)Nc2ccc(Cl)cc2)c1Cl | 6.7 | . | -6.7 | 18.8 | -0.342 | . | . | . | . | . | .
COc1ccc(CC(=O)NC(=S)NNC(=O)COc2c(C)cccc2C)cc1 | 15.3 | 0.129 | -4.1 | -9.7 | 7.27* | 0.0128* | 0.0376* | 0.0342 | 0.0149* | ? | 0.0122*
C=CCn1c(-c2ccc(Cl)cc2)c[nH]c1=S | 0.4 | -0.425 | -3.2 | 6.2 | 5.15* | ? | 0.0295* | 0.0343 | 0.0112* | 0.0255 | ?
CCOc1ccc(CN(CCC#N)C(=S)NC(=O)c2ccccc2)cc1 | 44.5 | 1.85 | 19.8 | -1.9 | 29.6* | 0.0462* | 0.117* | 0.0436* | 0.0725* | 0.0935* | 0.0303*
CSCC(=O)N1CCCC(CNC(=O)c2ccc(-c3ccccc3)cc2)C1 (centres undefined) | -9.4 | 0.301 | 0.0 | -9.1 | -6.35* | 0.00841 | 0.00605 | 0.0296* | 0.00394 | 0.0155* | 0.0107
CCOC(=O)N/N=C\c1sccc1C | 0.1 | 1.71 | -1.7 | 18.2 | 1.61 | . | . | . | . | . | .
O=C(NCC1CCCO1)C1CCC(CNS(=O)(=O)c2ccccc2)CC1 (centres undefined) | 13.4 | . | -7.8 | 18.7 | 1.02 | . | . | . | . | . | .
Cc1ccc(O)c(C2=NNC(c3ccc(Cl)cc3)C2)c1 (centres undefined) | . | . | . | -8.3 | 8.55* | 0.00936 | 0.0156* | 0.0335 | 0.0134* | 0.0265 | ?
Cc1ccccc1N(CC(=O)NCCSc1ccccn1)S(=O)(=O)c1ccccc1 | 5.5 | -0.0175 | 4.6 | -13.8 | -2.86* | 0.008 | 0.00597 | 0.0306 | 0.00705 | 0.0192 | 0.0098
Cc1cc(NC(=O)CN2C(=O)NC(C)(c3ccc(OC(F)F)cc3)C2=O)no1 (centres undefined) | -1.9 | . | 1.4 | 12.7 | 0.28 | . | . | . | . | . | .
O=C(/C=C/c1ccc2c(c1)OCO2)Nc1nncs1 | . | . | . | -18.4 | -0.0913 | . | . | . | . | . | .
SMILES | WT yeast gro inh | ROMK primary | L major viab | Calpain2 inh | Cl transport mod | KCC2 sec1 | KCC2 bumet counter | KCC2 sec2 | HEK293 Tl flux | KCC2 ouabain | HEK counter2
CC(NC(=O)COC(=O)CC(c1ccccc1)c1ccccc1)c1ccccc1 (centres undefined) | 38.2 | . | -2.8 | 16.9 | -4.73* | 0.008 | 0.00374 | 0.0268 | 0.00532* | 0.0176 | ?
CS(=O)(=O)NCCNc1ncc(C(F)(F)F)cc1Cl | 1.0 | 0.696 | -6.6 | 13.9 | -0.559 | . | . | . | . | . | .
Cc1ccc2nc(N(CCCN(C)C)C(=O)CN3C(=O)c4ccccc4C3=O)sc2c1 | 16.9 | -0.31 | 8.5 | -36.6 | 1.02 | . | . | . | . | . | .
Cn1c(=S)[nH]c2c(c1=O)C(C)(C)Cc1ccccc1-2 | 34.2 | 1.88 | -5.1 | 29.8 | 83* | 0.066* | 0.117* | 0.0836* | 0.096* | 0.0943* | 0.0913*
S=c1nc(-c2sccc2OCc2ccc(Cl)cc2Cl)[nH][nH]1 | 64.4* | 0.0562 | -3.6 | 92.9* | 23.6* | 0.00709 | 0.0866* | 0.029 | 0.0227* | ? | 0.0134*
COC(=O)c1ccccc1NC(=S)NC(=O)c1ccccc1C | 12.6 | -1.3 | -4.3 | -21.4 | 4.73* | 0.0103 | 0.0401* | 0.0299 | 0.0135* | ? | ?
Cc1[nH]c(=S)[nH]c(=O)c1CCOc1ccccc1 | -11.3 | 0.557 | -2.9 | 11.0 | . | . | . | . | . | . | .
CC1=C(C(=O)Nc2ccccc2)C(c2ccco2)C(C#N)=C(SCc2ccccc2)N1 (centres undefined) | 0.8 | -1.18 | 30.1 | -66.6 | . | 0.00747 | 0.00434 | 0.0302 | 0.00777 | 0.0186 | 0.011
CC(=O)c1ccccc1OCCOCCOCCOc1ccccc1C(C)=O | -16.4 | . | -4.4 | -34.6 | -1.41 | . | . | . | . | . | .
COc1c(C)cc(C(=O)C2CCCN(C(=O)c3cccc(F)c3)C2)cc1C (centres undefined) | 11.6 | 0.152 | -3.8 | -6.5 | -0.165 | . | . | . | . | . | .
O=C(NCCc1ccccc1)c1cccnc1N1CCCCCC1 | 4.4 | . | 8.2 | 6.1 | . | . | . | . | . | . | .
COC(=O)C1CCN(S(=O)(=O)c2cn(C)c(=O)n(C)c2=O)CC1 | -1.1 | . | -5.6 | -15.7 | -3.42* | 0.00879 | ? | 0.0323 | 0.00772 | 0.0214 | 0.0112
CCNC(=S)NN=C1CCC(C(C)(C)C)CC1 (centres undefined) | 21.5 | 0.288 | 8.1 | -14.4 | 3.31* | 0.00688 | 0.00658* | 0.0277 | 0.0092* | 0.0197 | 0.0106
